Potency, max response and outcome data for 25 compounds are collected here from PubChem BioAssay (NCATS).

Several values for one entry are separate records, joined by “and”; a condition that tells them apart may be missing. Identical values can stand only once. Inconclusive results are not listed. Values without a mark were called inactive. Activity calls are given as the source filed them. Calls come from the whole dose curve; as a rule, active = well fitted inhibition curve with a large enough effect; inconclusive = small, poorly fitted or top-dose-only effect; inactive = flat fitted curve, though single readings scatter.

Assay [1] concerns SC27B. The experiment in a line: qHTS profiling for inhibitors of Plasmodium falciparum proliferation (AID 504749). Particulars: P. falciparum in erythrocytes, SYBR Green DNA, 72 h; series mostly up to 28.7 µM. In a few lines: (§1)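 Readout was DNA-dye fluorescence from lysed cultures, ex 485/em 535 nm. Parasitized red cells had grown 72 h with compound; data scaled between 0.29 uM artemisinin and DMSO wells and corrected using vehicle-only plates.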

The subject of assay [2] is TAB113. Described as above. The conditions noted are these: P. falciparum in erythrocytes, SYBR Green DNA, 72 h; series mostly up to 28.7 µM. In a few lines: as §1
Assay [3] concerns W2. The assay is described as above. The conditions noted are these: P. falciparum in erythrocytes, SYBR Green DNA, 72 h; series mostly up to 28.7 µM. In a few lines:
as §1

The test system of assay [4] is CRL-7250. The assay can be described thus: Cytotoxic Profiling of Annotated Libraries Using Quantitative High-Throughput Screening (AID 1296008). For max response: % is set by controls: 0 for no effect and ±100 for the full control effect. Particulars: Five cell lines viability, CellTiter-Glo ATP luminescence, 48-72 h; max response: active compounds read low. In a few lines: (§2)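 Cells exposed to compounds for 48 or 72 hr at 37 degrees Celsius. Viability read as ATP-coupled luminescence with CellTiter-Glo after 10 min at room temperature.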

Assay [5] deals with HEK293. The assay is described as above. Particulars: Five cell lines viability, CellTiter-Glo ATP luminescence, 48-72 h; max response: active compounds read low. In a few lines: as §2
Assay [6] deals with HaCat. The description is as above. Particulars: Five cell lines viability, CellTiter-Glo ATP luminescence, 48-72 h; max response: active compounds read low. In a few lines: as §2
Assay [7] concerns PC49. The assay can be described thus: qHTS profiling for inhibitors of Plasmodium falciparum proliferation (AID 504749). Particulars: P. falciparum in erythrocytes, SYBR Green DNA, 72 h; series mostly up to 28.7 µM. In a few lines: as §1
The test system of assay [8] is TAB165. The description is as above. The conditions noted are these: P. falciparum in erythrocytes, SYBR Green DNA, 72 h; series mostly up to 28.7 µM. In a few lines: as §1
The test system of assay [9] is TAB109. The description is as above. Particulars: P. falciparum in erythrocytes, SYBR Green DNA, 72 h; series mostly up to 28.7 µM. In a few lines:
as §1

Assay [10] relates to PC26. The description is as above. The conditions noted are these: P. falciparum in erythrocytes, SYBR Green DNA, 72 h; series mostly up to 28.7 µM. In a few lines:
as §1
Note: nearly all actives have a fitted effect of over 60% in size.
Potency is the fitted concentration of half-maximal effect.

Turning to `O=C(CCN1CCN(CCO)CC1)N1c2ccccc2Sc2ccc(C(F)(F)F)cc21`, the Potency entry in [1] and in assay [2] was “inactive” each time. In [3], the Potency is 7.57 µM (active). The figures for the max response in assay [4], in [5] and in assay [6] were -6.26%, -1.82% and -4.28%, respectively.
Turning to `COc1cc(NC(C)CCCN)c2ncccc2c1` (stereo unspecified), the max response in assay [4] is 4.62%. Moreover, the result in [6] was inactive.
As to `CN1[C@@H]2CC[C@H]1CC(OC(c1ccccc1)c1ccccc1)C2` (stereo partly specified), the Potency in [7] was 3.55 µM (active) and 1.41 µM (active); in assay [8] it was 11.2 µM (active); in assay [3], 1.9 µM (active). Also, the Potency result in assay [1] was “inactive”. Besides, the max response in assay [4] is 0.151%; in [5], -16.7%. In assay [6], the compound was classed as inactive.
Consider `CCCCN(CC)c1nc(C)nc2c1c(C)cn2-c1c(C)cc(C)cc1C`, for which the max response is -5.83% in assay [4] and 4.42% in assay [6].
In the case of `Cc1cc(O)c2ccccc2c1O`, the Potency result in assay [7], in assay [1], in assay [9], in assay [2] and in assay [8] was “inactive” each time. Also, the Potency in [3] is 9.53 µM (active). Moreover, the max response in assay [4] was -18%. Further, the result in assay [6] was inactive.
`CS(=O)(=O)c1ccc(-n2nc(C(F)(F)F)cc2-c2ccc(F)cc2)cc1`: the max response in assay [5] is 1.42%. For the same compound, the result in [6] was inactive.
As for `CCC1C(=O)OCC1Cc1cncn1C` (stereo unspecified), the Potency result in assay [10], in [7], in assay [1], in [9], in [2] and in assay [8] was “inactive” each time. Also, the Potency result in assay [3] was “inactive”. For the same compound, the outcome in assay [4] was inactive. The figures for the max response in assay [5] and in [6] were 0.743% and 0.604%, respectively.
Consider `COC(=O)C1=C(C)NC(C)=C(C(=O)OCC(C)=O)C1c1ccccc1[N+](=O)[O-]` (stereo unspecified), for which the call in assay [5] and in [6] was inactive.
In the case of `O=C(/C=C/c1ccccc1)NCCO`, the Potency entry in assay [10], in assay [7], in assay [1], in assay [9], in assay [2] and in assay [8] was “inactive” each time. Besides, in assay [3], the Potency entry is “inactive”. In addition, the result in [4] was inactive. Besides, the max response in assay [5] was -1.9%; in assay [6], -18%.
For the compound `O=c1[nH]c2ccccc2n1CCCN1CCN(C(c2ccccc2)c2ccccc2)CC1`, the Potency was 6.75 µM (active) in assay [3] and 16.8 µM (active) in [5]. The max response was -27.4% in assay [4] and -21.6% in [6].
In the case of `O=C1CN(/N=C/c2ccc([N+](=O)[O-])o2)C(=O)N1`, the call in [4] was inactive. In assay [6], the max response is 1.83%.
Turning to `CCCC(=O)OC[C@@H](OC(=O)CCC)[C@@H](OC(=O)CCC)[C@H](Cn1c2nc(=O)[nH]c(=O)c-2nc2cc(C)c(C)cc21)OC(=O)CCC`, the Potency entry in assay [10] and in assay [7] was “inactive” each time. Besides, the compound was classed as inactive in [4]. Moreover, in assay [6], the max response is 4.67%.
Regarding `c1ccc(CCNc2nc(-c3ccccc3)cs2)cc1`, in assay [5], the Potency is 11.9 µM (active). In addition, the compound was called inactive in assay [6].
With `CCCOC(=O)c1ccc(O)cc1`, the Potency result in assay [10], in [7], in [1], in assay [9], in assay [2] and in assay [8] was “inactive” in each case. Besides, in assay [3], the Potency entry was “inactive”. Moreover, the max response in assay [4] was 4.61%; in assay [5], -6.34%.
Regarding `Cc1ccc(O)c(-n2nc3ccccc3n2)c1`, the Potency result in assay [10], in assay [7], in assay [1], in assay [9], in assay [2] and in [8] was “inactive” each time. Further, the Potency result in [3] is “inactive”. In addition, the max response is -18.8% in assay [4], -9.47% in [5] and -23.9% in assay [6].
In the case of `COc1cc(CNC(=O)CCCC/C=C/C(C)C)ccc1O`, the Potency entry in assay [10], in assay [7], in [1], in assay [9], in assay [2] and in assay [8] was “inactive” in each case. Besides, the Potency entry in assay [3] was “inactive”. Moreover, the max response in assay [4] was 3.92%; in assay [5], -1.55%.
`Nc1cc(-c2ccncc2)c[nH]c1=O`: the Potency entry in assay [7], in assay [1], in assay [9], in assay [2], in assay [8] and in assay [3] was “inactive” throughout. Moreover, the compound was called inactive in [4]. Besides, the figures for the max response in [5] and in [6] were 1.99% and 3.01%, respectively.
Take `CCCCC1C(=O)N(c2ccccc2)N(c2ccc(O)cc2)C1=O` (stereo unspecified): the Potency in assay [5] is 4.73 µM (active).
On to `c1ccc2sc(SN3CCOCC3)nc2c1`, for which the Potency result in assay [10], in [7], in assay [1] and in [2] was “inactive” throughout. Further, the compound was classed as inactive in assay [4], in assay [5] and in assay [6].
For `CC(N)C(=O)OC(C)(C)Cc1ccc(Cl)cc1` (stereo unspecified), the Potency in assay [3] is 4.26 µM (active). Also, the max response in assay [4] was 4.4%. In [6], the compound was called inactive.
With `CN(C)c1ccc(C(=C2C=CC(=[N+](C)C)C=C2)c2ccccc2)cc1`, the Potency entry in [7] and in [1] was “inactive” throughout. Further, the Potency is 12.6 µM (active) in [9]; 5.01 µM (active) in [8]; 1.35 µM (active) in [3]; 0.0841 µM (active) in assay [4]; 0.0944 µM (active) in [5]; 0.266 µM (active) in assay [6].
In the case of `CCCCCCCCCCCC(=O)[O][Sn]([CH2]CCC)([CH2]CCC)[O]C(=O)CCCCCCCCCCC`, the Potency entry in assay [7], in [1], in assay [9], in assay [2], in assay [8] and in assay [3] was “inactive” throughout. Besides, the max response in [4] was -26.6%; in [5], -9.3%. Also, in assay [6], the compound was called inactive.
With `COc1ccc(/C=C/C(=O)Nc2ccccc2C(=O)O)cc1OC`, the Potency entry in [10], in [7], in assay [1], in assay [9], in assay [2] and in [8] was “inactive” in each case. For the same compound, the max response was 2.22% in assay [4] and 0.531% in [5].
With `O=C(O)c1cc(O)c(O)c(O)c1`, the Potency result in assay [10], in [7], in assay [1] and in assay [9] was “inactive” in each case. Besides, the Potency in assay [3] is 5.36 µM (active).
For the compound `O=C(O)/C=C/C(O)c1ccc(Cl)cc1` (stereo unspecified), the Potency entry in assay [10], in [7], in assay [1], in [9], in assay [2] and in assay [8] was “inactive” in each case. The Potency result in [3] is “inactive”.
